Assays:
Details in all cases: concentration: 1 μM, replicates: in singlicate; n = 1
[1] = test system: TLK1
[2] = test system: TLK2
[3] = test system: TNIK
[4] = test system: TNK1
[5] = test system: TNK2
[6] = test system: TNNI3K
[7] = test system: T1, TRKA
T1 construct: gene NTRK1

[8] = test system: TRKB
[9] = test system: T2, TRKC
T2 construct: gene NTRK3

[10] = test system: TRPM6
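Note: KINOMEscan kinase panel screen.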

Structure (SMILES)	%Inh [1]	%Inh [2]	%Inh [3]	%Inh [4]	%Inh [5]	%Inh [6]	%Inh [7]	%Inh [8]	%Inh [9]	%Inh [10]
Nc1cccc(-c2ccc3c(N)n[nH]c3c2)n1 [GSK2192730]	33%	21%	24%	0%	0%	0%	0%	0%	0%	18%
CCn1c(-c2c(N)noc2C)nc2cnccc21 [SB-737856]	0%	0%	0%	0%	22%	6%	0%	0%	0%	0%
COC(=O)C(NC(=O)NC1CCN(c2ccnc(Nc3ccc(F)cc3)n2)C1)c1ccccc1 (stereo not shown) [GSK1379712]	14%	6%	17%	0%	0%	24%	51%	6%	29%	44%
COc1cc2ncnc(Nc3cccc(Br)c3)c2cc1OC.Cl [GI230329]	0%	0%	10%	0%	8%	15%	45%	32%		0%
Cc1cnc(N)c(/C=C/c2cncc(C(=O)NCCc3ccc(Cl)cc3Cl)c2)c1.Cl [GSK190937]	0%	0%	9%	0%	11%	0%	35%	0%	0%	0%
O=C(Nc1n[nH]c2nc(-c3ccco3)c(Br)cc12)C1CCN(Cc2ccccc2)C1.O=C(O)[C@H](O)[C@@H](O)C(=O)O (stereo not shown) [SB-742034]	5%	6%	17%	13%	6%	0%	48%	17%	0%	1%
COc1ccc(Nc2nccc(-c3ccc(NC(=O)c4cc5cc(F)ccc5[nH]4)cc3)n2)cc1 [GSK1229496]	23%	0%	0%	47%	0%	0%	9%	13%	0%	0%
O=C(Nc1n[nH]c2cc(-c3ccsc3)ccc12)C1CC1 [SB-732932]	0%	0%	61%	0%	8%	0%	87%	39%	38%	0%
CNCc1ccc2nc(NC(=O)c3ccc(C(C)(C)C)cc3)cn2c1	0%	0%	8%	0%	1%	6%	39%	58%	28%	1%
Cc1ccc(-c2nc(Nc3ccncc3)c3ccccc3n2)s1 [GSK189015]	0%	0%	8%	29%	19%	14%	44%	0%	0%	15%
Cc1cccc2c(-c3ccncn3)c(-c3ccc(F)cc3)nn12 [GW515532]	6%	0%	8%	0%	0%	0%	2%	0%	7%	0%
CC(C)c1ccc(O)cc1Nc1ccnc2ccc(C(F)(F)F)cc12 [GW482059]	0%	0%	0%	0%	0%	71%	12%	11%	37%	1%
CS(=O)(=O)Cc1ccc(Nc2nccc(-c3c(-c4cccc(NC(=O)C5CCCCC5)c4)nn4ncccc34)n2)cc1 [GSK350559]	16%	0%	0%	29%	13%	0%	39%	16%	27%	0%
COc1ccc2cc(-c3nc(-c4ccccc4C(C)C)[nH]c3-c3ccncc3)ccc2c1 [SB-660566]	0%	0%	0%	32%	14%	15%	0%	13%	1%	18%
COC(=O)c1cccc(NC(=O)NC2CCN(c3ccnc(Nc4ccc(F)cc4)n3)C2)c1 (stereo not shown) [GSK1379725]	0%	0%	0%	0%	17%	2%	9%	58%	82%	0%
O=c1cc(N2CCOCC2)nc2n(Cc3cccc(Cl)c3Cl)c3ccccc3n12 [GSK2299009]	2%	0%	1%	6%	9%	17%	18%	0%	0%	36%
COc1ccc(Nc2nccc(N3CCC(NC(=O)c4cc5ccccc5s4)C3)n2)cc1 (stereo not shown) [GSK1379738]	3%	0%	0%	11%	18%	0%	60%	32%	0%	39%

— publication PMC5540273 (PLoS ONE, 2017)
